Screening data from PubChem BioAssay.
PABP FP inh: PABP poly(A) RNA binding inhibitors, primary screen, biochemical, fluorescence polarization, uHTS | 290,000 compounds, 1% hits | AID 2014, 2009 | inhibition, % at 35 µM | Polyadenylate-binding protein 1 (Homo sapiens), P11940;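 further: calls also rest on retests at 20 µM and on dose response follow-up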
Target sequence (P11940 whole entry, looked up): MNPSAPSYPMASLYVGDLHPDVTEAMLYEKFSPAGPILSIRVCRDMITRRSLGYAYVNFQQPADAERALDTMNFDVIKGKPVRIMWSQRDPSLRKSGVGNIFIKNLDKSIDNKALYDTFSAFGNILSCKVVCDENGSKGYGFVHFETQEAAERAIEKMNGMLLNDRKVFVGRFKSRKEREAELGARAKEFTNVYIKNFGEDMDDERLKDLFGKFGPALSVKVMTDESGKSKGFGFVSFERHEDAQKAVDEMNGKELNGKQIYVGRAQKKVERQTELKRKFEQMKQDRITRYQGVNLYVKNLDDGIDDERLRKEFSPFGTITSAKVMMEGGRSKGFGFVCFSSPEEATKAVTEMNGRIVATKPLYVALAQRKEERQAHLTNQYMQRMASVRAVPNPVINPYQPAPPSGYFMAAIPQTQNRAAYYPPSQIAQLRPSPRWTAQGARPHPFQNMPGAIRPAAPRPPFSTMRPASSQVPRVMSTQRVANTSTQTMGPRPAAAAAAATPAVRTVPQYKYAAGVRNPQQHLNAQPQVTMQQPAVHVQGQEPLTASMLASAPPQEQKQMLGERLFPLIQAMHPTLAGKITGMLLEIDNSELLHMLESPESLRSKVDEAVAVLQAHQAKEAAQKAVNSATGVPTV
eIF4H FP inh: human eIF4H binding inhibitors, primary screen, translation initiation inhibitor project, biochemical, uHTS, fluorescence polarization | Eukaryotic translation initiation factor 4H (Homo sapiens), Q15056 | eIF4H fluorescence polarization binding assay | inhibition, % at 35 µM | 290,000 compounds, 0.94% hits;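 further: calls also rest on retests at 20 µM and on dose response follow-up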
NRP1-CendR mod: modulators of CendR peptide binding to NRP-1, primary screen, biochemical, fluorescence polarization, uHTS; FAM-RPARPAR peptide binding to NRP-1; inhibition, % at 25 µM; 360,000 compounds, 0.85% hits; AID 602438, 2012;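 active means inhibition or corrected inhibition above about 18%, plus a signal ratio from 0.5 to 1.5, limit read from the data, passing the limit was not always enough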
PABP1 MLLE inh: inhibitors of PABP1 MLLE–PAM2 peptide binding, primary screen, biochemical, fluorescence polarization, FITC-PAM2, GST-MLLE | 360,000 compounds, 0.36% hits | inhibition, % at 20 µM; in the data active means inhibition above about 35%, passing the limit was not always enough;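 further: plate controls were DMSO wells with GST-MLLE for no effect and wells lacking GST-MLLE protein for full effect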
Active calls of the source: *; ? = inconclusive; · = not tested or not shown; + = active, no number. Sampled rows, rich in hits. Any-hit rate of the full collection: about 2.1%. Unless noted, how the calls were made is not given here.

SMILES	PABP FP inh	eIF4H FP inh	NRP1-CendR mod	PABP1 MLLE inh
CC(C)(c1ccccc1)c1ccc(OCC(O)CNC2CCN(Cc3ccccc3)CC2)cc1 (stereo unspecified)	-9	4	8	0
Cc1sc(NC(=O)C2CSC3(C)CCC(=O)N23)nc1-c1ccccc1 (stereo unspecified)	·	·	4	-2
Cc1nc2cc(Cl)c(Cl)cc2n1CCCO	2	2	-8	-14
Cc1c(C(=O)N(CC(C)C)c2c(N)n(Cc3ccccc3)c(=O)[nH]c2=O)sc2nc3n(c(=O)c12)CCC3	·	·	-8	-2
O=C(c1ccccc1)N1CC(COc2ccccc2)OC(c2cccnc2)O1 (stereo unspecified)	77*	63*	2	-7
COc1cccc(CC(=O)OCC(=O)NCC(=O)Nc2cccc(C)c2C)c1	·	·	14	3
COCC1CCN(C(=O)C2CCC(=O)N(Cc3cccc(F)c3)C2)CC1 (stereo unspecified)	4	-13	26*	-8
C=C(CC[C@@H](O)C(C)(C)O)[C@H]1CC[C@]2(C)[C@@H]1CCC1[C@@]3(C)CCC(=O)C(C)(C)C3CC[C@]12C (stereo partly specified)	·	·	28*	2
CCN=C1S/C(=C\c2ccc(-c3cccc(C(=O)O)c3)o2)C(=O)N1CC	1	64*	-38	9
COc1cccc(C(=O)C2CCCN(Cc3cccn3-c3cccnc3)C2)c1 (stereo unspecified)	1.0*	81	14	-9
CCC12CCCN3CCc4c(n(c5ccccc45)C(O)(C(=O)OC)C1)C32 (stereo unspecified)	56*	96*	-8	-1
CSc1ccc(NC(=O)C2(C)CCN2C(=O)Cc2ccc(C(C)(C)C)cc2)cc1 (stereo unspecified)	·	·	4	3
Cc1cccc(C(=O)NCCCNC(=O)c2cccnc2)c1	4	-16	-7	-1
COC(=O)/C=C1\S/C(=N/N=C/c2ccco2)NC1=O	83*	61*	5	-6
CCOc1ccc(NC(=O)CN2C(=O)C(C)SC(C)C2=O)cc1 (stereo unspecified)	28	-2	25*	-2
Cc1ccc(-n2c(SCC(=O)N3CCOCC3)nc(O)c(Cc3ccccc3)c2=O)cc1	-4	-6	3	16
CCN(CC)c1nc2ccccc2nc1C(C#N)C(=O)NCCc1ccccc1 (stereo unspecified)	70	29*	130	48
O=C(O)CCN1C(=O)C(=C2CCCCCC2)SC1=S	29	-7	-7	45*
O=C(Cc1ccc2c(c1)CCCC2)Nc1ccccc1Br	1	-8	-10	38*
C#CCCc1cocc1/C=[N+](\[O-])c1ccc(C(=O)OCC)cc1	·	·	-19	-6
O=C(O)CCNc1cc(N2CCN(C(=O)c3ccco3)CC2)c2noc3c2c1C(=O)c1ccccc1-3	95*	101*	-115	-57
Cc1ccc(S(=O)(=O)/N=C2\C=C(Nc3cccc(C(=O)O)c3)C(=O)c3ccccc32)cc1	26	0	45*	15
COCCNc1nc(-c2ccc(OC)cc2C)c2sc(-c3ccccc3)cc2n1	·	·	-11	-13
CC1(OC(=O)CCc2ccccc2)C(=O)C=C2C=C(c3ccc(C#N)cc3)N(Cc3ccccc3)C=C2C1=O (stereo unspecified)	15	42	8	-12
COc1ccc(-n2nnnc2CNC(=O)c2ccc3c(c2)OCO3)cc1	·	·	-10	-8
SMILES	PABP FP inh	eIF4H FP inh	NRP1-CendR mod	PABP1 MLLE inh
CCC(C(=O)NC1CC(C)(C)NC(C)(C)C1)c1ccccc1 (stereo unspecified)	1	-3	8	-1
CCN1CCN(C(c2cccs2)C(C)NC(=O)c2ccccc2F)CC1 (stereo unspecified)	0	3	25*	-3
CCc1nc2ccc(C(=O)NCc3ccc4c(c3)OCO4)cn2c1N(C)Cc1ccc(OC)cc1	·	·	-2	-10
CCCn1c(=O)c2sccc2n2c(CCCC(=O)NCc3ccco3)nnc12	33*	78*	1	-1
CCN(CC)S(=O)(=O)c1cccc2nsnc12	3	-4	27*	-10
CC(=O)c1ccc(N2CCN(C(=O)/C=C/c3ccc(S(=O)(=O)N4CCOCC4)cc3)CC2)cc1	8	0	26*	-11
CC(C)CN(C(=O)COC(=O)C1c2ccccc2Oc2ccccc21)C1CCS(=O)(=O)C1 (stereo unspecified)	-6	-10	24*	-13
Cc1[nH]c(=O)[nH]c(=O)c1/C=C/C(=O)OCC(C)C	61*	?	-4	8
O=Cc1ccc2noc(-c3ccc(F)cc3)c2c1	?	?	24*	113
COc1ccc(-n2c(=O)[nH]cc(C(=O)Nc3ccc4c(c3)OCCO4)c2=O)cc1OC	-2	0	-4	10
COC(=O)CSc1nnc(-c2c[nH]c3ccccc23)o1	-3	-6	-36	-2
Cc1cc(C)nc(N/N=C/c2ccccc2OCc2ccc(Br)cc2)n1	-2	19	-4	0
O=C(CCC(NC(=O)OCc1ccccc1)C(=O)O)OCc1ccccc1 (stereo unspecified)	1	8	5	-5
COC(=O)c1c(C(=O)OC)c(-c2ccc(C(C)(C)C)cc2)n2c1CS(=O)C2 (stereo unspecified)	-7	-7	17	0
CC(c1ccccc1)C(OC(=O)c1cccc([N+](=O)[O-])c1C(=O)O)c1ccccc1 (stereo unspecified)	·	·	14	1
CC(c1ccccc1)C1NC(C(=O)O)CS1 (stereo unspecified)	-3	0	-23	8
COC(=O)c1ccccc1-c1ccc(C=O)o1	4	0	-11	-4
CCc1cccc(NC(=O)CCc2c(C)nn(-c3ccc(N4CCOCC4)nn3)c2C)c1	2	2	32*	3
O=C(/C=C/c1ccco1)N/C(=C\c1ccco1)C(=O)NCCc1nc2ccccc2[nH]1	44*	77*	-17	-3
O=C(CN1CCOCC1)NN=C(c1ccccc1)c1ccccc1	-3	2	12	8
CC(Oc1ccc(C#N)cc1)C(=O)N1CC=C(c2ccccc2)CC1 (stereo unspecified)	·	·	1	-1
COc1ccc(CNC(=O)Cn2ccc(NC(=O)OCc3ccccc3)nc2=O)cc1	·	·	38*	1
CCCn1c(O)c(N=NC(=O)c2cccnc2)c2cc(Br)ccc21	8	-5	10	0
c1ccc(-c2ccc(CNC3CC3)cc2)cc1	17	-3	4	11
COc1cc(C2c3c(oc4ccccc4c3=O)C(=O)N2c2nccs2)ccc1O (stereo unspecified)	10	-3	-13	-10
SMILES	PABP FP inh	eIF4H FP inh	NRP1-CendR mod	PABP1 MLLE inh
O=C(Cc1ccc2ccccc2c1)Nc1ccccc1Br	4	-5	3	3
C[c-]1[c-](C)[c-](C)[c-](C)[c-]1C.[Fe].c1cc2nccc(N3CCCC3)[c-]2c1 (stereo unspecified)	129*	104*	10	64*
CC(Cc1ccccc1)C(=O)N[C@@H](CO)Cc1ccccc1 (stereo partly specified)	71*	+	-5	-2
Cc1ccc(OCC(=O)c2c(N)n(C)c(=O)n(C)c2=O)c([N+](=O)[O-])n1	·	·	21*	5
Cc1ccc(NC(=O)C2CC(=O)N(c3ccccc3Cl)C2)cc1S(=O)(=O)N1CCOCC1 (stereo unspecified)	·	·	2	-9
CN(Cc1cnn(C)c1)C(=O)c1cc2ccccc2oc1=O	3	-6	52*	7
COC(=O)c1ccccc1NC(=O)CSc1nc(N)cc(N)n1	-2	-5	1	18
